Measurements as given in ChEMBL document CHEMBL4888484, “Replenishing the malaria drug discovery pipeline: Screening and hit evaluation of the MMV Hit Generation Library 1 (HGL1) against asexual blood stage Plasmodium falciparum ,using a nano luciferase reporter read-out” (2022).
About 540 (0.36%) of roughly 150,000 compounds showed an effect of 50% or more. The entries come from a sample that favours strong results as a whole.

What follows are compounds tested on Plasmodium falciparum (assay: Primary screen in NF54 nanoGlo assay, in single point, at 2uM, 72h; a lower Z score goes with more inhibition). Settings: timepoint 72 hour.
Assay type: functional, Erythrocyte

For `Cn1c(-c2ccc(Br)cc2)cn2cc(-c3ccc(Cl)cc3)nc12`, which “% Inhibition” value is on record?
The value was 44%.

And the Z score?
Its Z score is 0.7.

Which “% Inhibition” value does the source give for `COC(=O)c1ccc(C)c(OCc2cn3ccccc3c2C#N)c1` here?
The value was -17%.

What about the Z score of the same compound?
Its Z score is 2.14.

Which results are given for `CC12CN(S(=O)(=O)c3ccc4c(c3)OCCO4)C3(C(=O)NCCc4ccccc4)CC1CCC23C` (stereo unspecified)?
% Inhibition: -11%; Z score: 1.42

What does the source list for `CN1CCC(n2ncc3[nH]c(-c4ccc(C(F)(F)F)cc4)nc32)CC1`?
% Inhibition: 97%; Z score: -17.43

What does the source list for `COc1ccccc1-n1c(=O)[nH]c2nc(NCc3cccnc3)ncc2c1=O`?
% Inhibition: 1%; Z score: -0.13

How did the “% Inhibition” value turn out when `CCN1CCN(Cc2cc3cc4c(cc3nc2-c2ccc(Cl)cc2)OCO4)CC1` was run?
Its value is -10%.

What about the Z score of the same compound?
The Z score was 1.95.

With `Cc1ncsc1C(=O)N1CCC2(CCCCC2)C1` as the compound, how does the “% Inhibition” value read?
Its value is 37%.

What about the Z score of the same compound?
Its Z score is -5.42.

With `Cc1ccc(-c2ncc(CN3CCCC4(C3)OCCO4)s2)o1` as the compound, how does the “% Inhibition” value read?
The value was -5%.

And the Z score?
Its Z score is 0.88.

How did the “% Inhibition” value turn out when `O=C1N[C@H]2C[C@@H](C(=O)NC[C@H]3O[C@H](CCOc4ccccc41)CC[C@@H]3O)N(Cc1ccc3c(c1)OCO3)C2` was run?
Its value is 26%.

What about the Z score of the same compound?
The Z score was -2.92.

With `CCC(=O)Nc1ccc(Oc2c(C)c(C(=O)O)nn2-c2ccccc2C)c(S(=O)(=O)N[C@@H](C)CC)c1` as the compound, how does the “% Inhibition” value read?
The value was -10%.

And the Z score?
The Z score was 0.97.

For `NC(=O)c1ccccc1NC(=O)C1CCN(c2cc(C3CC3)ncn2)CC1`, which “% Inhibition” value is on record?
The value was 57%.

And the Z score?
The Z score was -10.93.

Which results are given for `COc1ccc(C(=O)Nc2ccc3nc4c(c(Nc5ccc(OC)c(OC)c5)c3c2)CCCC4)c(OC)c1`?
% Inhibition: -8%; Z score: 0.97

What does the source list for `CCCCCc1nc([C@H](C)N2CCN(C)CC2)n(-c2cc(C)ccn2)n1`?
% Inhibition: -3%; Z score: 0.42

How did the “% Inhibition” value turn out when `Oc1ccc2ncccc2c1[C@@H](Nc1ccccn1)c1cccc(Br)c1` was run?
The value was 58%.

What about the Z score of the same compound?
The Z score was -12.1.

`O=C(NCc1cccnc1)c1coc(CN(Cc2ccccc2)Cc2ccccc2C(F)(F)F)n1` was tested. Which “% Inhibition” value did it give?
Its value is 0%.

What about the Z score of the same compound?
The Z score was 0.02.

Which results are given for `COC1(C)CC(N(C)C(=O)[C@@H]2Cc3cncn3C(=O)N2)C1(C)C` (stereo partly specified)?
% Inhibition: -3%; Z score: 0.52

How did the “% Inhibition” value turn out when `O=C(Cn1nnc2ccccc21)N(Cc1cccnc1)C1(C(=O)Nc2ccc3c(c2)OCO3)CCCC1` was run?
Its value is 5%.

What about the Z score of the same compound?
The Z score was -0.59.

What does the source list for `c1csc([C@@H]2CN(c3ncnc4sccc34)CCO2)n1`?
% Inhibition: 5%; Z score: -0.74

Which results are given for `O=C(c1cccc(-n2cnnn2)c1)N1CCN(C(c2ccccc2)c2ccccc2)CC1`?
% Inhibition: 10%; Z score: -1.28

How did the “% Inhibition” value turn out when `CN1CCCN(c2nc(C(F)(F)F)nc3cc4c(cc23)OCO4)CC1` was run?
The value was -8%.

And the Z score?
The Z score was 1.28.

Which results are given for `Cc1nn(-c2cnc(N)cn2)c(C)c1Cc1ccccc1`?
% Inhibition: -7%; Z score: 0.91

For `Cc1nc(N(C)C)cc(N2CCN(C(=O)C3CCCC3)CC2)n1`, which “% Inhibition” value is on record?
The value was -17%.

And the Z score?
The Z score was 1.88.

For `CC1CC(C(=O)NCC2CCCCC2)c2ccccc2N1` (stereo unspecified), which “% Inhibition” value is on record?
The value was 3%.

And the Z score?
Its Z score is -0.43.

How did the “% Inhibition” value turn out when `N#C[C@@H](C(=O)c1cc2ccccc2[nH]1)c1nc2ccccc2s1` was run?
The value was 16%.

What about the Z score of the same compound?
Its Z score is -2.03.

How did the “% Inhibition” value turn out when `COc1ccc(Oc2cn[nH]c2-c2ccc(OCc3ccc(F)cc3)cc2O)cc1` was run?
Its value is 4%.

What about the Z score of the same compound?
The Z score was -0.82.

Which results are given for `O[C@@H](CN1CCC(c2ccn[nH]2)CC1)C(F)(F)F`?
% Inhibition: 27%; Z score: -3.09

`C[C@@H](C(=O)Nc1ncc[nH]1)c1ccc2c(c1)[nH]c1ccc(Cl)cc12` was tested. Which “% Inhibition” value did it give?
Its value is 69%.

What about the Z score of the same compound?
The Z score was -1.75.

`COC[C@H]1CCN(c2nc(-c3ccccn3)nc3c2CCNCC3)C1` was tested. Which “% Inhibition” value did it give?
The value was -2%.

And the Z score?
The Z score was 0.41.

For `CN1CCC(N(CCc2ccccc2)C(=O)c2cccc3cnccc23)CC1`, which “% Inhibition” value is on record?
The value was -4%.

And the Z score?
The Z score was 0.65.

What does the source list for `CCc1c2c(=O)n(-c3nc4ccccc4s3)[nH]c2cc(=O)n1CCCN1CCOCC1`?
% Inhibition: 81%; Z score: -10.48

Which results are given for `CCN1CCN(c2cccc(NC(=O)c3cc(F)cc4c(=O)c5cc(F)ccc5[nH]c34)c2)CC1`?
% Inhibition: 95%; Z score: -17.54

For `Oc1ccccc1CNc1cccc2c[nH]nc12`, which “% Inhibition” value is on record?
Its value is -4%.

What about the Z score of the same compound?
Its Z score is 0.68.

Which results are given for `Cc1ccc(C2=C[C@@H](c3ccc(C)cc3)n3nc(NC(=O)c4cccc(Cl)c4)nc3N2)cc1`?
% Inhibition: 16%; Z score: -2.03

With `CCc1cccc(NC(=O)N2CCN(c3nccs3)CC2)c1` as the compound, how does the “% Inhibition” value read?
The value was -2%.

And the Z score?
Its Z score is 0.21.

What does the source list for `CCN(C)C1(CNC(=O)c2ccc(-c3cc(F)ccc3O)cc2)CCCC1`?
% Inhibition: 55%; Z score: -0.99

Which “% Inhibition” value does the source give for `O=C(NCCc1nccs1)c1n[nH]c2c1CCc1ccccc1-2` here?
Its value is -9%.

What about the Z score of the same compound?
The Z score was 1.37.

Which “% Inhibition” value does the source give for `COc1ccc(-c2cnc3n2CCCC3)cc1` here?
The value was -23%.

And the Z score?
The Z score was 2.75.

`CN(Cc1cc2cc(F)ccc2[nH]1)Cc1ccnn1C` was tested. Which “% Inhibition” value did it give?
The value was -9%.

What about the Z score of the same compound?
Its Z score is 1.38.

What does the source list for `Cc1cn2nc(C(=O)NCCc3ccc(S(N)(=O)=O)cc3)cc2c(=O)[nH]1`?
% Inhibition: -18%; Z score: 3.38

With `COc1nc(NC2CCS(=O)(=O)CC2)ncc1F` as the compound, how does the “% Inhibition” value read?
The value was 65%.

What about the Z score of the same compound?
The Z score was -7.11.

Which results are given for `COc1cc(C(=O)Nc2scnc2C)cc(OC)c1OC`?
% Inhibition: 45%; Z score: 0.11

What does the source list for `COc1ccc(N(Cc2c(C)noc2C)Cc2c(C)noc2C)cc1`?
% Inhibition: -5%; Z score: 0.44

How did the “% Inhibition” value turn out when `Cc1ccsc1-c1nccn1CCNC(=O)c1ccc(F)cc1` was run?
The value was -3%.

What about the Z score of the same compound?
The Z score was 0.58.

What does the source list for `O=c1c2cnc(N3CCc4ccccc4C3)nc2ccn1-c1ccc(Cl)c(Cl)c1`?
% Inhibition: -8%; Z score: 1.01

What does the source list for `CCN1CCN(c2ccc(C(=O)Nc3cccc(-c4ccc5c(c4)CCO5)c3)cc2F)CC1`?
% Inhibition: 18%; Z score: -2.82

Which results are given for `Cc1noc(C)c1N(C)C(=O)Nc1cccnc1`?
% Inhibition: -2%; Z score: 0.36

For `O=C(N[C@@H]1CN(Cc2ccc(CO)o2)CCC[C@H]1O)c1ccc(OCc2ccccc2)cc1`, which “% Inhibition” value is on record?
Its value is 26%.

And the Z score?
The Z score was -2.94.

Which “% Inhibition” value does the source give for `COC(=O)c1ccccc1NC(=O)C[C@@H]1Nc2cccc3cccc(c23)NC1=O` here?
Its value is -5%.

And the Z score?
Its Z score is 0.52.

With `OC1CCC(NC(=NC2CC2)NCc2ccccc2F)CC1` (stereo unspecified) as the compound, how does the “% Inhibition” value read?
Its value is -9%.

What about the Z score of the same compound?
Its Z score is 1.4.

How did the “% Inhibition” value turn out when `COc1cc2c(cc1OC)C(=O)N(Cc1ccccc1)C(=O)C2=O` was run?
Its value is -13%.

What about the Z score of the same compound?
Its Z score is 1.31.

With `C[C@H]1CCC[C@@H](NCCc2ccccc2)CCC/C=C/c2cc(O)cc(O)c2C(=O)O1` as the compound, how does the “% Inhibition” value read?
Its value is 73%.

And the Z score?
Its Z score is -6.47.

`CC(C)(C)CN1C[C@@H](NC(=O)COc2ccc3c(c2)OCO3)CC1=O` was tested. Which “% Inhibition” value did it give?
Its value is -1%.

And the Z score?
The Z score was 0.23.

With `Cc1cncc(C(=O)NC[C@@H](CO)Cc2ccc(Cl)cc2)c1` as the compound, how does the “% Inhibition” value read?
Its value is -7%.

What about the Z score of the same compound?
The Z score was 0.93.

How did the “% Inhibition” value turn out when `Cc1ccc(N2C(=O)C[C@]3(CC3(c3ccccc3)c3ccccc3)C2=O)cc1` was run?
Its value is 73%.

And the Z score?
The Z score was -0.64.

`Cc1cc(CN(C)c2ccnc3cc(Br)cnc23)no1` was tested. Which “% Inhibition” value did it give?
The value was 12%.

What about the Z score of the same compound?
Its Z score is -0.99.

With `COc1ccc(CNC(=O)CCc2c(C)nn(-c3ccc4nnc(C)n4n3)c2C)c(OC)c1` as the compound, how does the “% Inhibition” value read?
Its value is 5%.

What about the Z score of the same compound?
Its Z score is -0.63.

Which results are given for `O=C(Nc1cc(N2CCCS2(=O)=O)ccc1O)c1cccc(Oc2cccc(C(F)(F)F)c2)c1`?
% Inhibition: 99%; Z score: -18.11

How did the “% Inhibition” value turn out when `COc1cccc(S(=O)(=O)N2CCC(OCCOc3ccccc3)CC2)c1` was run?
The value was 53%.

What about the Z score of the same compound?
Its Z score is -0.06.
